Test results reported in PubChem BioAssay (NCI).
The panel holds about 83,000 compounds, 20% with a hit somewhere; the sample as a whole holds those more often.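 Activity criterion: percent growth below 10, measured after cells in 96-well plates were exposed to a single compound concentration for 48 hours.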 Active and inactive are the calls of the source.

Experiments:
Assay in all cases: NCI-60 one-dose screen, 48 h (100 = growth as untreated, 0 = no growth, -100 = all killed)
Conditions in all cases: 10 µM unless noted
RPMI-8226 leukemia = system: RPMI-8226 leukemia
OVCAR-8 ovarian = system: OVCAR-8 ovarian
OVCAR-5 ovarian = system: OVCAR-5 ovarian
OVCAR-4 ovarian = system: OVCAR-4 ovarian
SK-OV-3 ovarian = system: SK-OV-3 ovarian
IGROV1 ovarian = system: IGROV1 ovarian
OVCAR-3 ovarian = system: OVCAR-3 ovarian
HS 578T breast = system: HS 578T breast
NCI/ADR-RES ovarian = system: NCI/ADR-RES ovarian
T-47D breast = system: T-47D breast
BT-549 breast = system: BT-549 breast
MDA-MB-435 melanoma = system: MDA-MB-435 melanoma
SW-620 colon = system: SW-620 colon
MCF7 breast = system: MCF7 breast
HCT-116 colon = system: HCT-116 colon
HCC-2998 colon = system: HCC-2998 colon
KM12 colon = system: KM12 colon

Measured: growth

O=C(S)CNC(=O)c1ccccc1
inactive: RPMI-8226 leukemia 94.5% | OVCAR-8 ovarian 101% | OVCAR-5 ovarian 93.1% | OVCAR-4 ovarian 110% | SK-OV-3 ovarian 89.4% | IGROV1 ovarian 105% | OVCAR-3 ovarian 101% | HS 578T breast 79.5% | NCI/ADR-RES ovarian 96.5% | T-47D breast 102% | BT-549 breast 86.2% | MDA-MB-435 melanoma 104% | SW-620 colon 97.6% | MCF7 breast 98.7% | HCT-116 colon 87.6% | HCC-2998 colon 101% | KM12 colon 105%

COc1c(B(O)O)cc(F)cc1-c1nc2ccc3[nH]ncc3c2c2c1CCCC2
active: RPMI-8226 leukemia -9.77% | HS 578T breast -2.19% | BT-549 breast -35.5% | SW-620 colon 5.71% | MCF7 breast 4.26% | HCT-116 colon 3.48% | HCC-2998 colon 5.31%
inactive: OVCAR-8 ovarian 16.1% | OVCAR-5 ovarian 15.4% | OVCAR-4 ovarian 25.8% | SK-OV-3 ovarian 19.3% | IGROV1 ovarian 10.6% | OVCAR-3 ovarian 11.9% | NCI/ADR-RES ovarian 16.1% | T-47D breast 14% | MDA-MB-435 melanoma 16.4%

c1cc2nc(-c3cn[nH]c3)c3c(c2cc1-c1cn[nH]c1)C1CCC3C1 (stereo not drawn)
inactive: RPMI-8226 leukemia 50.6% | OVCAR-8 ovarian 59.3% | OVCAR-5 ovarian 67.8% | OVCAR-4 ovarian 83.9% | SK-OV-3 ovarian 60.2% | IGROV1 ovarian 48.6% | OVCAR-3 ovarian 75.5% | HS 578T breast 23.2% | NCI/ADR-RES ovarian 64.8% | T-47D breast 37.6% | BT-549 breast 62% | MDA-MB-435 melanoma 75.3% | SW-620 colon 77.5% | MCF7 breast 49.2% | HCT-116 colon 61.5% | HCC-2998 colon 84.5% | KM12 colon 37.8%

O=C1NC(=O)C(Cn2cnc3ccccc32)N1 (stereo not drawn)
inactive: RPMI-8226 leukemia 99.5% | OVCAR-8 ovarian 106% | OVCAR-5 ovarian 110% | OVCAR-4 ovarian 105% | SK-OV-3 ovarian 101% | IGROV1 ovarian 105% | OVCAR-3 ovarian 103% | HS 578T breast 107% | NCI/ADR-RES ovarian 101% | T-47D breast 106% | BT-549 breast 110% | MDA-MB-435 melanoma 100% | SW-620 colon 99.3% | MCF7 breast 92.1% | HCT-116 colon 109% | HCC-2998 colon 103%

CC(=O)CC(c1ccccc1)c1c(C)[nH]c2ccccc12 (stereo not drawn)
inactive: RPMI-8226 leukemia 94.4% | OVCAR-8 ovarian 97.4% | OVCAR-5 ovarian 94.2% | OVCAR-4 ovarian 100% | SK-OV-3 ovarian 104% | IGROV1 ovarian 91.5% | OVCAR-3 ovarian 95.9% | HS 578T breast 84.6% | NCI/ADR-RES ovarian 93.6% | T-47D breast 99.5% | BT-549 breast 112% | MDA-MB-435 melanoma 100% | SW-620 colon 92.1% | MCF7 breast 96.2% | HCT-116 colon 89.6% | HCC-2998 colon 110% | KM12 colon 100%

Cn1cc(-c2ccc3cc(-c4ccc(CC(=O)Nc5cc(C(C)(C)C)nn5C)cc4)cnc3c2)cn1
inactive: OVCAR-5 ovarian 43.8% | OVCAR-3 ovarian 14.2% | SW-620 colon 20.1% | MCF7 breast 13.4% | HCT-116 colon 11.5% | HCC-2998 colon 32.9%
active: RPMI-8226 leukemia 3.3% | OVCAR-8 ovarian 3.03% | OVCAR-4 ovarian 3.73% | SK-OV-3 ovarian -5.28% | IGROV1 ovarian -1.22% | HS 578T breast -1.77% | NCI/ADR-RES ovarian -2.56% | T-47D breast -0.815% | BT-549 breast -8.22% | MDA-MB-435 melanoma 5.58% | KM12 colon -33.3%

NC1=C(c2nn[nH]n2)C(c2ccccc2Cl)c2ccc3ccccc3c2O1 (stereo not drawn)
active: MDA-MB-435 melanoma -10.3%
inactive: RPMI-8226 leukemia 71.7% | OVCAR-8 ovarian 86% | OVCAR-5 ovarian 109% | OVCAR-4 ovarian 81.5% | SK-OV-3 ovarian 86.2% | IGROV1 ovarian 63.2% | OVCAR-3 ovarian 69.6% | HS 578T breast 80.3% | NCI/ADR-RES ovarian 55.9% | T-47D breast 69.3% | BT-549 breast 93.1% | SW-620 colon 48.8% | MCF7 breast 41.3% | HCT-116 colon 63.1% | HCC-2998 colon 98.6% | KM12 colon 60.4%

COc1cc(CCC[P+](c2ccccc2)(c2ccccc2)c2ccccc2)c(OC)c(OC)c1OC
active: MDA-MB-435 melanoma 0.374%
inactive: RPMI-8226 leukemia 68.4% | OVCAR-8 ovarian 85.6% | OVCAR-5 ovarian 79.6% | OVCAR-4 ovarian 49.8% | SK-OV-3 ovarian 83.5% | IGROV1 ovarian 70.5% | OVCAR-3 ovarian 72% | HS 578T breast 51.8% | NCI/ADR-RES ovarian 77.7% | T-47D breast 63.5% | BT-549 breast 72.9% | SW-620 colon 82.6% | MCF7 breast 39% | HCT-116 colon 61.9% | HCC-2998 colon 100%

Cc1nc2ccccc2c(/C=C/c2ccccc2)c1C(=O)/C=C/c1ccc(C(F)(F)F)cc1
active: RPMI-8226 leukemia -29.1% | OVCAR-5 ovarian -34.6% | OVCAR-4 ovarian -42.8% | SK-OV-3 ovarian 7.69% | IGROV1 ovarian -72.4% | OVCAR-3 ovarian -86.5% | HS 578T breast -10.9% | NCI/ADR-RES ovarian -1.24% | T-47D breast -14.6% | BT-549 breast -25.6% | MDA-MB-435 melanoma -82.6% | SW-620 colon -32.9% | MCF7 breast -9.44% | HCT-116 colon -64.5% | HCC-2998 colon -70.5% | KM12 colon -58.9%
inactive: OVCAR-8 ovarian 10.3%

Cc1cccc(OCC(O)CN2CCN(c3ccc(Cl)cc3)CC2)c1 (stereo not drawn)
inactive: RPMI-8226 leukemia 103% | OVCAR-8 ovarian 94.9% | OVCAR-5 ovarian 103% | OVCAR-4 ovarian 106% | SK-OV-3 ovarian 115% | IGROV1 ovarian 124% | OVCAR-3 ovarian 104% | HS 578T breast 107% | NCI/ADR-RES ovarian 102% | T-47D breast 107% | BT-549 breast 99.6% | MDA-MB-435 melanoma 111% | SW-620 colon 104% | MCF7 breast 87.5% | HCT-116 colon 86.7% | HCC-2998 colon 110% | KM12 colon 106%

Cc1ccc(-c2nc(SCC(=O)Nc3nc(-c4ccc(Cl)cc4)cs3)[nH]c(=O)c2C#N)cc1
inactive: RPMI-8226 leukemia 103% | OVCAR-8 ovarian 92.3% | OVCAR-5 ovarian 94.3% | OVCAR-4 ovarian 111% | SK-OV-3 ovarian 100% | IGROV1 ovarian 105% | OVCAR-3 ovarian 115% | HS 578T breast 90.5% | NCI/ADR-RES ovarian 109% | T-47D breast 87.2% | BT-549 breast 83.6% | MDA-MB-435 melanoma 107% | SW-620 colon 107% | MCF7 breast 97.7% | HCT-116 colon 91.6% | HCC-2998 colon 109% | KM12 colon 96.1%

COc1cc(CCC[P+](c2ccccc2)(c2ccccc2)c2ccccc2)c(OC)c2c1OCO2
inactive: RPMI-8226 leukemia 10.4% | OVCAR-5 ovarian 64.6% | OVCAR-4 ovarian 11.1% | SK-OV-3 ovarian 27.2% | IGROV1 ovarian 32.5% | HS 578T breast 38.4% | NCI/ADR-RES ovarian 98.5% | T-47D breast 13.9% | BT-549 breast 15.8% | SW-620 colon 31.1% | HCT-116 colon 16.4% | HCC-2998 colon 26.7%
active: OVCAR-8 ovarian 9.83% | OVCAR-3 ovarian 5% | MDA-MB-435 melanoma 3.48% | MCF7 breast 9.9% | KM12 colon 6.93%

C[C@]12CC[C@@H]3c4cc(OC(F)F)c(OS(N)(=O)=O)cc4CC[C@H]3[C@@H]1CC[C@@H]2O
inactive: RPMI-8226 leukemia 17.8% | OVCAR-8 ovarian 35.3% | OVCAR-5 ovarian 49.3% | OVCAR-4 ovarian 63.2% | SK-OV-3 ovarian 40.8% | IGROV1 ovarian 34.5% | HS 578T breast 27.8% | T-47D breast 43.7% | BT-549 breast 41.8% | SW-620 colon 28.1% | MCF7 breast 22.1% | HCT-116 colon 21.3% | HCC-2998 colon 16.2% | KM12 colon 12.2%
active: OVCAR-3 ovarian -49.8% | NCI/ADR-RES ovarian -1.45% | MDA-MB-435 melanoma -70.8%

CCCCCCN1C(=O)/C(=c2\sc3n(c2=O)C2C(NN=3)N(CC)C(=O)N2CC)c2ccccc21 (stereo not drawn)
active: OVCAR-8 ovarian -22.3% | OVCAR-4 ovarian -35.5% | OVCAR-3 ovarian -50.2% | HS 578T breast 4.83% | NCI/ADR-RES ovarian -23.1% | MDA-MB-435 melanoma -49.2% | SW-620 colon -38.3% | MCF7 breast -10.4% | HCT-116 colon -37.3%
inactive: RPMI-8226 leukemia 44.6% | OVCAR-5 ovarian 32.4% | SK-OV-3 ovarian 54.8% | IGROV1 ovarian 24.2% | T-47D breast 16.2% | BT-549 breast 41.3% | HCC-2998 colon 83.5% | KM12 colon 16.6%

CCc1ccc2nc(NC(=O)Cc3csc(NC(=O)c4ccco4)n3)sc2c1
active: IGROV1 ovarian -9.65%
inactive: RPMI-8226 leukemia 55.8% | OVCAR-8 ovarian 43.3% | OVCAR-5 ovarian 83.1% | OVCAR-4 ovarian 43.1% | SK-OV-3 ovarian 65.1% | OVCAR-3 ovarian 64.1% | HS 578T breast 31.4% | NCI/ADR-RES ovarian 77.5% | T-47D breast 55.1% | BT-549 breast 57.4% | MDA-MB-435 melanoma 90.6% | SW-620 colon 101% | MCF7 breast 18.3% | HCT-116 colon 78% | HCC-2998 colon 101% | KM12 colon 78.6%

Cc1cc(O)c(C2=NN(c3ccc(S(N)(=O)=O)cc3)C(/C=C/c3ccccc3)C2)cc1Cl (stereo not drawn)
inactive: RPMI-8226 leukemia 48.7% | OVCAR-8 ovarian 38.6% | OVCAR-5 ovarian 51% | OVCAR-4 ovarian 34.6% | SK-OV-3 ovarian 17% | IGROV1 ovarian 16% | OVCAR-3 ovarian 29.7% | HS 578T breast 39.2% | NCI/ADR-RES ovarian 29.7% | T-47D breast 25.7% | BT-549 breast 52.4% | MDA-MB-435 melanoma 47.4% | SW-620 colon 51.9% | MCF7 breast 33.8% | HCT-116 colon 10.6% | HCC-2998 colon 50.5% | KM12 colon 57.6%

CCOC(=O)Nc1ccc(C(=O)/C=C/c2ccccc2)cc1
inactive: RPMI-8226 leukemia 18.9% | OVCAR-8 ovarian 92.3% | OVCAR-5 ovarian 102% | OVCAR-4 ovarian 103% | SK-OV-3 ovarian 110% | OVCAR-3 ovarian 86.8% | HS 578T breast 93.6% | NCI/ADR-RES ovarian 89% | T-47D breast 84.3% | BT-549 breast 95.1% | MDA-MB-435 melanoma 44.6% | SW-620 colon 73.9% | HCC-2998 colon 34.4%
active: IGROV1 ovarian -22.8% | MCF7 breast 0.358% | HCT-116 colon 6.33% | KM12 colon 8.51%

CN(C)c1ccc(/C=N\Nc2cc(=O)[nH]c3ccc(Cl)cc23)cc1
inactive: RPMI-8226 leukemia 93.2% | OVCAR-8 ovarian 93.4% | OVCAR-5 ovarian 101% | OVCAR-4 ovarian 121% | SK-OV-3 ovarian 82.9% | IGROV1 ovarian 75.3% | OVCAR-3 ovarian 108% | HS 578T breast 82.8% | NCI/ADR-RES ovarian 99.8% | T-47D breast 81.7% | BT-549 breast 85.5% | MDA-MB-435 melanoma 105% | SW-620 colon 86% | MCF7 breast 81% | HCT-116 colon 88.4% | HCC-2998 colon 104% | KM12 colon 104%
